SW480 rereplic: inducers of DNA re-replication in SW480 colon cancer cells. Potency, µM (top dose mostly 46.1 µM), hits mostly activators. 1.8% of 340,000 active. SW480 DNA re-replication, Hoechst DNA content imaging, 48 h; note: nearly all actives have a fitted effect of over 55% in size
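Treated cells incubate 48 hr (37 C, 5% CO2), are stained 40 min with Hoechst, and nuclear fluorescence is enumerated; a rise in nuclei with high DNA signal marks re-replication.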
MCF10A rerep: inducers of DNA re-replication in MCF 10A breast cells. MCF 10A DNA re-replication, Hoechst nuclear intensity, 48 h. Potency, µM (highest dose often 46.1 µM), hits mostly activators. 2.9% of 350,000 active; note: nearly all actives have a fitted effect of over 50% in size
Giardia kill: kills Giardia lamblia | Giardia lamblia trophozoite viability | activity change, % at 7.66 µM, hits read low | 0.15% of 340,000 active | AID 540267; in the data active = activity change below about -80%; inconclusive = between about -30% and that limit;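 note: parasites exposed to compound for two days anaerobically before the ATP read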
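Giardia lamblia trophozoites (100 cells/well) were incubated with compounds for 48 h at 37 deg C under anaerobic conditions. Viability was read as ATP content by one-step luminescence after 15-30 min at room temperature.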
BCR signal inh: inhibitors of chronic active B-cell receptor signaling; ABC-DLBCL IkBa-CBG/CBR reporter, luminescence ratio, 4 h; Potency, µM (top dose mostly 46.1 µM), usual class: inhibitors; 0.05% of 340,000 active; AID 493014; active = well fitted inhibition curve with a large enough effect in the signal ratio, with a control signal flat, not every such curve was filed as active; inconclusive = small, poorly fitted or top-dose-only effect, or effect the other way, or a change in a side signal; the % refers to the signal ratio
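TMD8 human ABC-DLBCL cells with doxycycline-inducible IκBα–green luciferase fusion and unfused red luciferase, in 0.5% FBS medium; compounds up to 46 uM, 4 h at 37C. Green/red luminescence ratio, filter-overlap corrected, fitted to concentration-response curves.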
Gal4-VP16 FLuc: inhibits Gal4-VP16 luciferase reporter, ROR gamma counter-screen. 3.5% of 310,000 active. Drosophila S2 Gal4-VP16 UAS-luciferase, luminescence, 20 h. Potency, µM (doses to about 53.6 µM), most hits filed as inhibitors;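 note: Gal4-VP16 expression switched on by copper sulfate through the metallothionein promoter; nearly all actives have a fitted effect of over 50% in size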
RORgamma inh: inhibitors of mouse ROR gamma transcriptional activity; P51450; Drosophila S2 Gal4-RORgamma UAS-luciferase reporter, 20 h; Potency, µM (series often up to 53.6 µM), usual class: inhibitors; 5.4% of 310,000 active; AID 2551; note: nearly all actives have a fitted effect of over 60% in size
Target sequence (P51450 whole entry, looked up, the tested form may be a part): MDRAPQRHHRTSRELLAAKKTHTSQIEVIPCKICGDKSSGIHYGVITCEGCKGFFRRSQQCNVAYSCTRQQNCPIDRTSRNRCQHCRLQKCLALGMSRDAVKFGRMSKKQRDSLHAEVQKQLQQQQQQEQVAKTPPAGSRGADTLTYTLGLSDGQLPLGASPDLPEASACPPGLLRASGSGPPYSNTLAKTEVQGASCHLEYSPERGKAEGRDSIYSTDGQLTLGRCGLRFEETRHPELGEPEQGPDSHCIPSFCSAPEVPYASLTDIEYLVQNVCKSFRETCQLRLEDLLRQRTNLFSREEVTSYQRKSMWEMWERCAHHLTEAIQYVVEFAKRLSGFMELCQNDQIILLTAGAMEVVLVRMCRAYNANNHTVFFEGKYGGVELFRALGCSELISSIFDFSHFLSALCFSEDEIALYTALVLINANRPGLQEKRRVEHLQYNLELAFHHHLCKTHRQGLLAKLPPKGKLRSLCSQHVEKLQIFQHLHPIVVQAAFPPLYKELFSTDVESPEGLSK
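Stable Schneider cell line, Gal4 DNA-binding domain fused to ROR gamma, UAS-luciferase. Cmpd 1 hr RT → CuSO4 700 uM final → 20 hr RT → luciferase reagent 10 min → luminescence.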
Each line names hits and unclear results; the compound was inactive in the other large screens. Most compounds without a hit are left out; they make up all but 8.3% or so of the library. Unless noted, calls come from the whole dose curve; as a rule, active = well fitted curve in the direction sought with a large enough effect; inconclusive = small, poorly fitted or top-dose-only effect, or another doubt; inactive = no such curve, though single readings can be large; an effect the other way counts as inactive or inconclusive.

COc1ccc(NC(=O)c2cc3ccc(O)cc3o/c2=N\O)cc1	SW480 rereplic inconclusive, Giardia kill inconclusive, BCR signal inh inconclusive, Gal4-VP16 FLuc 0.1µM, RORgamma inh 0.063µM
CCOP(=O)(Nc1cccc2oc(=O)c3ccccc3c12)OCC	none (no result: BCR signal inh, Gal4-VP16 FLuc, RORgamma inh)
C[C@H](NC(=O)c1[nH]cnc1C(=O)Nc1ccccc1)C(=O)OC(C)(C)C	BCR signal inh inconclusive, Gal4-VP16 FLuc 11.2µM, RORgamma inh 2.82µM
C=CCN1C(=O)N(/C=C/C)c2cccc3cccc1c23	MCF10A rerep 21µM, BCR signal inh inconclusive
O=C1/C(=C/c2ccc(O)c([N+](=O)[O-])c2)SC(=S)N1Cc1ccccc1	MCF10A rerep inconclusive, Giardia kill inconclusive
COc1cccc(N2CCN(C(=O)c3[nH]c(C)c(C(C)=O)c3C)CC2)c1	SW480 rereplic 7.1µM, MCF10A rerep inconclusive, BCR signal inh inconclusive
COc1ccc(-c2cnc(SCC(=O)Nc3ccc4c(c3)OCO4)n2Cc2ccco2)cc1	MCF10A rerep inconclusive, BCR signal inh inconclusive
O=C(NNC(=O)c1cc2cc(OC(F)(F)F)ccc2[nH]1)c1ccc(Cl)cc1	SW480 rereplic inconclusive, Giardia kill inconclusive, BCR signal inh inconclusive
O=C(C1CC1)N1N=C(c2ccccc2)CC1(O)C(F)(F)C(F)(F)F (stereo not drawn)	BCR signal inh inconclusive, Gal4-VP16 FLuc inconclusive, RORgamma inh 11.2µM
COCCCNC(=S)NNC(=S)Nc1ccc(OC)cc1	SW480 rereplic inconclusive
C=CCONC(=O)Cc1ccccc1	Giardia kill inconclusive (no result: Gal4-VP16 FLuc, RORgamma inh)
Cc1ccc(/C=C/C(=O)NCc2cccs2)c(C)c1	BCR signal inh inconclusive
Cc1cc(-c2ccc(N=Nc3cc(S(=O)(=O)O)c4ccccc4c3N)c(C)c2)ccc1N=Nc1cc(S(=O)(=O)O)c2ccccc2c1N	none (no result: SW480 rereplic, MCF10A rerep, Giardia kill, BCR signal inh)
Cc1ccc(CNC(=O)CCC(=O)c2cccs2)cc1	BCR signal inh inconclusive, RORgamma inh 12.6µM
Cc1cccc(C)c1OCC(=O)Nc1ccc2c(c1)C(=O)NC2=O	none
COc1ccc(C(=O)CCN2CCc3cc(OC)c(OC)cc3C2)cc1	MCF10A rerep 3.7µM, BCR signal inh inconclusive, Gal4-VP16 FLuc inconclusive, RORgamma inh inconclusive
Cc1ccc(O)c(NC(=O)c2noc3c2CCc2ccccc2-3)c1	SW480 rereplic 14.6µM, MCF10A rerep inconclusive
CC1CCCC(NC(=O)CCNC(=O)c2ccc([N+](=O)[O-])cc2)C1C (stereo not drawn)	none
N=C1C(c2nc3ccccc3[nH]2)=C(O)CN1C1CCCCC1	BCR signal inh inconclusive
CCCN(CC(=O)Nc1ccccc1C)C(=O)Cc1n[nH]c(=O)c2ccccc12	none (no result: Gal4-VP16 FLuc, RORgamma inh)
O=C(Oc1c(CN2CCOCC2)cc(Cl)c2cccnc12)c1ccccc1	SW480 rereplic 8.2µM, MCF10A rerep inconclusive, BCR signal inh inconclusive, Gal4-VP16 FLuc 5µM, RORgamma inh 1.8µM
CN(C)c1ccc(C(=O)NCc2ccc3c(c2)CCN3C(=O)c2ccccc2)cc1	none (no result: SW480 rereplic, MCF10A rerep, Giardia kill, Gal4-VP16 FLuc, RORgamma inh)
CCCCCCCCOC(=O)c1c(CSC(=N)N)n(C)c2cc(Br)c(OC(C)=O)cc12	SW480 rereplic inconclusive, MCF10A rerep 3.26µM, BCR signal inh inconclusive, Gal4-VP16 FLuc inconclusive, RORgamma inh inconclusive
COc1cccc(CN(C)CC(=O)Nc2ccccc2C(=O)NC2CC2)c1	none (no result: Gal4-VP16 FLuc, RORgamma inh)
O=C1OCC2=C1C(c1ccc3c(c1)OCO3)Sc1ccccc1N2 (stereo not drawn)	Gal4-VP16 FLuc 14µM
CC1CN(S(=O)(=O)c2ccc(C(=O)Nc3nnc(-c4ccco4)o3)cc2)CC(C)O1 (stereo not drawn)	SW480 rereplic inconclusive, MCF10A rerep inconclusive, Gal4-VP16 FLuc 3.16µM, RORgamma inh 1µM
CC1CN(CC(O)COC(c2ccc(Cl)cc2)c2ccc(Cl)cc2)CC(C)O1 (stereo not drawn)	MCF10A rerep 7.3µM
CC12CC3CC(C)(C1)CC(C(=O)NC(=S)N1CCOCC1)(C3)C2	Gal4-VP16 FLuc 2.8µM, RORgamma inh 1.1µM
C=CCNC(=S)N/N=C(\C)c1cccc(OC)c1	BCR signal inh inconclusive, Gal4-VP16 FLuc 0.89µM, RORgamma inh 0.79µM
O=C(COc1ccc(Cl)cc1Cl)N/N=C/c1ccc[nH]1	MCF10A rerep 11.6µM, Gal4-VP16 FLuc 4.47µM, RORgamma inh 2.82µM

Source: PubChem BioAssay
